Source: PubChem BioAssay (NCI)
Values joined by “and” are separate entries in the source; they are usually repeats but may differ in a detail not shown here. Identical values can stand only once. This is part of a sample that, as a whole, favours compounds with a hit. Of some 79,000 tested, about 15% had one in any assay. The source holds several records for some structures; these can differ, active in one and inactive in another. Active and inactive are the calls of the source. Cut-off read from the data, not from the text of the source: active = growth inhibition above about 70%; inactive = the rest.

Columns and labels:
[1] = NCI Yeast Anticancer Drug Screen. Data for the rad50 strain (AID 155);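 note: 0% = growth of vehicle-only cultures of the same strain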; details: S. cerevisiae rad50 strain growth inhibition, stronger effect = higher value
In short: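 Vehicle-treated cultures provide the reference for the growth inhibition reported for compound-exposed, repair-deficient yeast.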

[2] = NCI Yeast Anticancer Drug Screen. Data for the mec2-1 strain (AID 157); details: S. cerevisiae mec2-1 strain, stronger effect = higher value
In short: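 Compounds were applied to mec2-1 yeast cells. Their growth was then compared with that of vehicle-treated cultures to give growth inhibition.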

[3] = NCI Yeast Anticancer Drug Screen. Data for the sgs1 mgt1 strain (AID 161);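 note: 0% = growth of cultures given vehicle only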; details: S. cerevisiae sgs1 mgt1 strain, stronger effect = higher value
In short: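 Percent growth inhibition was derived by comparing compound-exposed mutant yeast with vehicle-exposed cultures. The strain carries alterations in DNA damage repair.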

[4] = NCI Yeast Anticancer Drug Screen. Data for the cln2 rad14 strain (AID 165);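 note: 0% = growth equal to vehicle treated cultures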; details: S. cerevisiae cln2 rad14 strain, stronger effect = higher value
In short: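 Strain: cln2 rad14 yeast, altered in cell cycle control and DNA damage repair. Read-out: growth inhibition vs vehicle.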

[5] = NCI Yeast Anticancer Drug Screen. Data for the bub3 strain (AID 167); details: S. cerevisiae bub3 mutant strain, stronger effect = higher value
In short: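 Mutant yeast screening strain plus compound; vehicle-treated cultures serve as the 0% inhibition reference.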

[6] = NCI Yeast Anticancer Drug Screen. Data for the mlh1 rad18 strain (AID 175); details: S. cerevisiae mlh1 rad18 strain growth inhibition, stronger effect = higher value
In short: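 A repair-deficient yeast strain is exposed to test compound, and growth is scored relative to vehicle-treated controls.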

[7] = at 5.0 µM (retest, dose inferred, filed as 0.5)
[8] = at 50.0 µM (retest, dose inferred, filed as 5.0)

| Structure (SMILES) | growth inhibition [1, 7] | growth inhibition [1, 8] | growth inhibition ([1]; at 50.0 µM) | growth inhibition [2, 7] | growth inhibition [2, 8] | growth inhibition ([2]; at 50.0 µM) | growth inhibition [3, 7] | growth inhibition [3, 8] | growth inhibition ([3]; at 50.0 µM) | growth inhibition [4, 7] | growth inhibition [4, 8] | growth inhibition ([4]; at 50.0 µM) | growth inhibition [5, 7] | growth inhibition [5, 8] | growth inhibition ([5]; at 50.0 µM) | growth inhibition [6, 7] | growth inhibition [6, 8] | growth inhibition ([6]; at 50.0 µM) |
| --- | --- | --- | --- | --- | --- | --- | --- | --- | --- | --- | --- | --- | --- | --- | --- | --- | --- | --- |
| CC(C)[O-].CC(C)[O-].[O-]c1cccc2cccnc12.[O-]c1cccc2cccnc12.[Ti+4] | 6% (inactive) | 6% (inactive) | 55.5% (inactive) | 11% (inactive) | 11% (inactive) | 70.8% (active) | 4% (inactive) | 4% (inactive) | 37.6% (inactive) | 6% (inactive) | 6% (inactive) | 51.8% (inactive) | -3% (inactive) | -3% (inactive) | 64.8% (inactive) | -24% (inactive) | -24% (inactive) | 58.9% (inactive) |
| CCOC(=O)C(/N=N\c1nn[nH]n1)/N=N/c1ncn[nH]1 (stereo unspecified) | -7% (inactive) | -8% (inactive) | 97.7% (active) | -28% (inactive) | -6% (inactive) | 99.5% (active) | -6% (inactive) | -1% (inactive) | 73.2% (active) | -2% (inactive) | -10% (inactive) | 93.2% (active) | -6% (inactive) | -3% (inactive) | 98.8% (active) | -7% (inactive) | -5% (inactive) | 99.2% (active) |
| CC[C@](C)(O)C(=O)O[C@H]1C(=O)O[C@@H]2C[C@H]3C(C)=CC(=O)[C@@H](O)[C@]3(C)[C@H]3[C@@]4(O)OC[C@]32[C@@H]1[C@@H](C)[C@H]4O | 17% (inactive) | 94% (active) | 68% (inactive) | 21% (inactive) | 90% (active) | 46.6% (inactive) | 14% (inactive) | 91% (active) | 61.8% (inactive) | 33% (inactive) | 97% (active) | 71.6% (active) | 6% (inactive) | 97% (active) | 70.3% (active) | 9% (inactive) | 94% (active) | 74.3% (active) |
| CN[C@H]1C[C@@H]2O[C@@](C)([C@H]1OC)n1c3ccccc3c3c4c(c5c6ccccc6n2c5c31)C(=O)NC4 | 99% (active) | 99% (active) | 92.3% (active) | 99% (active) | 99% (active) | 92.9% (active) | 97% (active) | 99% (active) | 90.6% (active) | 96% (active) | 99% (active) | 91.5% (active) | 98% (active) | 98% (active) | 91.8% (active) | 98% (active) | 99% (active) | 91.8% (active) |
| COc1cccc2c1cc([N+](=O)[O-])c1c(C(=O)O)cc3c(c12)OCO3 | 35% (inactive) and 54% (inactive) | 95% (active) and 94% (active) | 87.8% (active) and 91% (active) | 4% (inactive) and 39% (inactive) | 83% (active) and 93% (active) | 85.7% (active) and 91.7% (active) | 22% (inactive) and 61% (inactive) | 94% (active) and 95% (active) | 88.3% (active) and 88.7% (active) | -11% (inactive) and 19% (inactive) | 62% (inactive) and 84% (active) | 84.4% (active) and 86.8% (active) | 18% (inactive) and 49% (inactive) | 78% (active) and 93% (active) | 89.8% (active) and 90.5% (active) | 25% (inactive) and 71% (active) | 90% (active) and 95% (active) | 88.7% (active) and 79.7% (active) |
| [O]=[Sb]([OH])([OH])[c]1ccccc1 | 95% (active) | 98% (active) | 99.5% (active) and -13.8% (inactive) | 91% (active) | 99% (active) | 99.5% (active) and -26.9% (inactive) | 94% (active) | 99% (active) | 99.2% (active) and 28.1% (inactive) | 94% (active) | 98% (active) | 99.4% (active) and 23% (inactive) | 93% (active) | 98% (active) | 99.3% (active) and 17.1% (inactive) | 94% (active) | 98% (active) | 99.2% (active) and 6.5% (inactive) |
| [C](#Cc1ccccc1)[Hg][C]#Cc1ccccc1 | 65% (inactive) | 99% (active) | 98.8% (active) | 94% (active) | 99% (active) | 98.8% (active) | 94% (active) | 100% (active) | 99% (active) | 26% (inactive) | 99% (active) | 84.9% (active) | 21% (inactive) | 99% (active) | 98.3% (active) | 24% (inactive) | 99% (active) | 98.8% (active) |
| CC1(C)CCC(C)(C)c2cc(Cl)c(O)cc21 | 4% (inactive) | 1% (inactive) | 97.8% (active) | 4% (inactive) | 2% (inactive) | 99.2% (active) | 4% (inactive) | 2% (inactive) | 52.5% (inactive) | 5% (inactive) | 4% (inactive) | 96.6% (active) | 3% (inactive) | 9% (inactive) | 98.8% (active) | -1% (inactive) | -4% (inactive) | 97.2% (active) |
| CC[n+]1c(-c2ccccc2)c2cc(N)ccc2c2ccc(N)cc21 | 39% (inactive) and 29% (inactive) | 91% (active) and 92% (active) | 81.6% (active) and 83.3% (active) | 7% (inactive) and -18% (inactive) | 45% (inactive) and 13% (inactive) | 3.7% (inactive) and 3.85% (inactive) | -4% (inactive) and -13% (inactive) | 16% (inactive) and 27% (inactive) | 23.3% (inactive) and 32.1% (inactive) | 2% (inactive) and -6% (inactive) | 27% (inactive) and 40% (inactive) | 11.8% (inactive) and 34.9% (inactive) | -7% (inactive) and -2% (inactive) | 27% (inactive) and 24% (inactive) | 52.9% (inactive) and 5.2% (inactive) | -17% (inactive) and -4% (inactive) | 25% (inactive) and 20% (inactive) | 20.2% (inactive) and 34.6% (inactive) |
| CN(C)c1ccc(N=Cc2c([O-])ccc3ccccc23)cc1.[C-]#[O+].[C-]#[O+].[Ir] | 1% (inactive) | 1% (inactive) | 83.4% (active) | 15% (inactive) | 15% (inactive) | 60.4% (inactive) | -17% (inactive) | -17% (inactive) | 78.3% (active) | 3% (inactive) | 3% (inactive) | 77.1% (active) | 2% (inactive) | 2% (inactive) | 82.5% (active) | 9% (inactive) | 9% (inactive) | 71.1% (active) |
| O=S(=O)([O-])[O-].[Fe+2].c1ccc(/C(=N\Nc2ccccn2)c2ccccn2)cc1 | 3% (inactive) | 33% (inactive) | 12.9% (inactive) | -2% (inactive) | 39% (inactive) | 82.2% (active) | -4% (inactive) | 22% (inactive) | 16.1% (inactive) | -3% (inactive) | -8% (inactive) | 13.5% (inactive) | 1% (inactive) | 1% (inactive) | 1.75% (inactive) | -3% (inactive) | 7% (inactive) | 25.8% (inactive) |
| CCOP(=O)(OCC)/C(C#N)=C/c1ccccc1Cl | 17% (inactive) | 74% (active) | 82.5% (active) | -7% (inactive) | 62% (inactive) | 72.8% (active) | 2% (inactive) | 65% (inactive) | 79.8% (active) | 10% (inactive) | 55% (inactive) | 64.8% (inactive) | 0% (inactive) | 74% (active) | 72.7% (active) | -2% (inactive) | 77% (active) | 81.8% (active) |
| NN1CCCC1C(=O)O (stereo unspecified) | -1% (inactive) | 2% (inactive) | 23.1% (inactive) | -2% (inactive) | -1% (inactive) | 53.1% (inactive) | 0% (inactive) | 0% (inactive) | 28.2% (inactive) | 3% (inactive) | -2% (inactive) | 76.2% (active) | 4% (inactive) | -2% (inactive) | 99.3% (active) | -1% (inactive) | 2% (inactive) | 65.6% (inactive) |
| O=C1CN2C(Cl)(Cl)C2(c2ccccc2)c2cc(Cl)ccc2N1CC1CC1 (stereo unspecified) | 54% (inactive) | 93% (active) | 90.3% (active) | 29% (inactive) | 93% (active) | 91.3% (active) | 27% (inactive) | 94% (active) | 92.7% (active) | 18% (inactive) | 91% (active) | 88.3% (active) | 39% (inactive) | 93% (active) | 68.2% (inactive) | 65% (inactive) | 92% (active) | 87.3% (active) |
| CCOCCOC(=O)Cc1ccccc1 | 5% (inactive) | 42% (inactive) | 64.3% (inactive) | 2% (inactive) | 6% (inactive) | 98.3% (active) | -1% (inactive) | 6% (inactive) | 46.9% (inactive) | 4% (inactive) | 16% (inactive) | 55.6% (inactive) | 7% (inactive) | 12% (inactive) | 94% (active) | 6% (inactive) | 19% (inactive) | 95.5% (active) |
| CN(CCO)CCO | 18% (inactive) | 86% (active) | 6.55% (inactive) and -12.4% (inactive) | 3% (inactive) | 26% (inactive) | 7.5% (inactive) and 36.6% (inactive) | 5% (inactive) | 43% (inactive) | -0.35% (inactive) and 15.9% (inactive) | 1% (inactive) | 21% (inactive) | -8.05% (inactive) and 58.9% (inactive) | 1% (inactive) | 6% (inactive) | -9.75% (inactive) and 30.8% (inactive) | 10% (inactive) | 38% (inactive) | -11.8% (inactive) and 21.9% (inactive) |
| ClCCN(CCCl)c1ccc(C2N(Cc3ccc(Cl)cc3)CCCN2Cc2ccc(Cl)cc2)cc1 | 11% (inactive) | 56% (inactive) | 98.5% (active) | 10% (inactive) | 39% (inactive) | 98.5% (active) | 16% (inactive) | 68% (inactive) | 98.8% (active) | 4% (inactive) | 24% (inactive) | 94.9% (active) | 7% (inactive) | 35% (inactive) | 98.8% (active) | 33% (inactive) | 94% (active) | 98.4% (active) |
